# PfHsp90 set2: growth inhibition of PfHsp90-expressing yeast, primary screen, antimalarial PfHsp90 inhibitor project, S. cerevisiae, BacTiter-Glo luminescence, single point, set 2; BacTiter-Glo ATP, 48 h; yeast lacking PDR1 and PDR3 efflux regulators; 310,000 compounds, 0.32% hits; AID 504621, 2011; inhibition, % at 9.4 µM;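 active means every replicate shows inhibition above about 80%, whatever the replicate mean, limit read from the data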;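 further: 0% = DMSO neutral controls and 100% = 20 µM radicicol positive controls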
# TIM10 inh: growth inhibitors of isogenic TIM10 control yeast, primary screen, counter-screen for tim10-1 yeast inhibitor project, luminescence, uHTS. 330,000 compounds, 1.4% hits. S. cerevisiae TIM10 strain growth, BacTiter-Glo luminescence, 24 h. AID 463195, 2010. inhibition, % at 10 µM;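 active means inhibition of 40% or more at the single tested concentration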;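 further: wild-type TIM10 isogenic control strain grown at permissive 25 °C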
# V-ATPase pH: regulators of yeast V-ATPase proton pumping, primary screen, pHLuorin cytosolic pH fluorescence; 350,000 compounds, 0.37% hits; AID 504577, 2011; response, % at 10 µM; S. cerevisiae; in the data active means response mostly above about 7.3%, no sharp cut-off; inactive means mostly below about 5.4%; further: actives read high
# tim10-1 inh: growth inhibitors of tim10-1 mutant yeast, primary screen, luminescence, uHTS; inhibition, % at 20 µM; 330,000 compounds, 2.2% hits; S. cerevisiae tim10-1 ts strain growth, BacTiter-Glo, 24 h;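 active means inhibition of at least 40%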;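 further: mutant grown at 25 °C; 0% = DMSO wells with yeast and 100% = wells holding no yeast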
# tim23-1 inh: growth inhibitors of tim23-1 mutant yeast, primary screen, luminescence, uHTS. S. cerevisiae tim23-1 growth, BacTiter-Glo luminescence, 24 h. inhibition, % at 20 µM. 330,000 compounds, 1.3% hits. AID 463212, 2010;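 active means growth inhibition of the mutant yeast at or above 50%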;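 further: temperature-sensitive mutant grown at 25 °C; plate controls were DMSO-treated mutant yeast for no effect and medium wells lacking yeast for full effect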
# TIM10 conf: growth inhibitors of wild-type TIM10 yeast, confirmation, counter-screen for tim10-1 synthetic lethality project, single concentration, luminescence, S. cerevisiae; shares compounds with TIM10 inh; S. cerevisiae tim10 strain growth, BacTiter-Glo luminescence, 24 h; inhibition, % at 10 µM; 4,600 compounds, 63% hits; AID 463215, 2010;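 active means inhibition of yeast growth at or above a set limit in either of two replicates at 10 µM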;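 further: this counterscreen used the strain with wild-type TIM10; 0% = yeast with DMSO and 100% = medium wells lacking yeast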
# The depositor's hits bear a star; x = not tested or not shown. Shown are actives, neighbours in structure and some others; about 3.7% of the full set was active somewhere.
SMILES,PfHsp90 set2,TIM10 inh,V-ATPase pH,tim10-1 inh,tim23-1 inh,TIM10 conf
CC1Cc2ccccc2N1C(=O)C1CCCN(S(=O)(=O)c2cccc3nsnc23)C1 (stereo not given),-8,44*,2,34,33,-27
Cc1[nH]c2ccccc2c1/C=N/Nc1nc(Nc2ccccc2)nc(N2CCOCC2)n1,-19,52*,0,24,18,35*
O=C(/C=C/c1ccccc1Cl)NCc1ccccc1,1,1,-2,15,11,x
Nc1ccc(S(=O)(=O)N2CCCC2C(=O)O)cc1 (stereo not given),2,0,4,-18,-1,x
CCOC(=O)c1c(CN2CCOCC2)n(-c2ccccc2)c2cc(Br)c(O)c(CN(C)C)c12,-10,57*,-1,38,35,40*
CN(c1ccccc1)c1nc(N)c([N+](=O)[O-])c(N2CCCCCC2)n1,-1,45*,-1,24,41,17
CCc1ccccc1NC(=O)c1ccc([N+](=O)[O-])s1,16,50*,-1,37,11,43*
Cc1ccc(N(CC(=O)Nc2ccc(F)c(Cl)c2)S(=O)(=O)c2c(C)noc2C)cc1,-8,64*,1,38,18,61*
Cc1c(C(=O)c2ccc(F)cc2F)c2ccccn2c1CCC#N,19,15,-1,27,18,x
CCOC(=O)c1cnc(-n2nc(C)cc2C)nc1NCc1ccccc1,4,43*,11,36,40,39*
O=C(CCS(=O)(=O)c1ccccc1)Nc1ncc([N+](=O)[O-])s1,6,41*,7,25,35,33*
COc1ccc(NC(=O)CCNC(=O)c2ccco2)c(OC)c1,-5,16,3,-2,4,x
COC(=O)[C@@]1(C)[C@H]2C(=O)N(C)C(=O)[C@H]2[C@H]2CN(C)C(=NC3CCCCC3)N21,20,-1,1,7,26,x
S=C(N/N=C/c1ccccc1Cl)Nc1ccccc1,-4,11,-3,26,20,x
Cc1ccc(C(=O)O/N=C(\N)c2ccc(Br)cc2)cc1C,-1,21,-1,36,21,x
O=C(/C=C/c1ccc(Cl)cc1)NC(=S)Nc1ccccc1C(=O)O,-5,43*,0,34,41,32*
Nc1nc(SCC(=O)N2CCCc3ccccc32)n[nH]1,0,3,0,8,14,x
O=C(COC(=O)c1c(F)cccc1F)NCc1cccs1,x,71*,-3,-5,8,-1
CCOc1ccc(NC(=O)c2ccccc2OCC(=O)c2ccccc2)cc1,3,45*,8,33,11,28
CCN(CC)C(=O)Oc1ccc2c(=O)c(-c3ccc(OC)cc3)c(C)oc2c1,x,45*,5,36,33,30
C[C@@H]1CN([C@H](C)CO)C(=O)CCCn2nncc2CO[C@H]1CN(C)Cc1ccc(O)cc1,x,x,5,x,x,x
COc1ccc(N(C)S(=O)(=O)c2cccc(C(=O)OCC(=O)N3CC(C)CC(C)C3)c2)cc1 (stereo not given),-17,19,-1,3,24,x
O=C(Nc1nccs1)c1csc2c1CCCC2,-10,57*,3,35,16,44*
CCS(=O)(=O)c1nc(S(=O)(=O)c2ccc(C)cc2)c(NCCN2CCOCC2)s1,-16,97*,1,-2,-15,10
N#CC(c1nc2ccccc2nc1N1CCCC1)S(=O)(=O)c1ccccc1 (stereo not given),-24,41*,10,38,28,17
SMILES,PfHsp90 set2,TIM10 inh,V-ATPase pH,tim10-1 inh,tim23-1 inh,TIM10 conf
O=C(NCc1ccc(Cl)cc1)c1ccc(Br)o1,2,68*,1,-24,13,-40
O=C(NCc1cccnc1)/C(=C\c1ccc(-c2cccc(Cl)c2)o1)S(=O)(=O)c1ccccc1,7,x,-3,x,x,x
COc1cc(C(=S)N2CCOCC2)ccc1OC(=O)c1ccc([N+](=O)[O-])cc1[N+](=O)[O-],-11,44*,1,18,13,37*
CCc1nc2c(cnn2-c2ccc(Cl)cc2)c(=O)n1-c1ccc(OC)cc1,-3,42*,1,6,6,16
O=C(/C=C/c1ccccc1Cl)NCCc1ccccc1,-8,49*,4,3,39,46*
Cc1ccc(N2C(=O)C3Sc4[nH]c(=O)sc4C(c4ccccc4)C3C2=O)cc1 (stereo not given),8,25,-4,37,25,x
COc1ccc(C2=NN(C(N)=S)C(c3ccccc3)C2)cc1 (stereo not given),9,41*,0,31,33,26
COc1c2c(nc3occc13)C(CC=C(C)C)(OC)C(OC(C)=O)CC2 (stereo not given),-6,46*,4,35,36,-17
COc1cc(CNCc2ccc(Br)cc2)cc(OC)c1,5,11,-2,18,4,x
O=C(Cn1cnc2ccccc2c1=O)c1ccc2c(c1)OCCO2,-15,45*,3,26,50,34*
COc1ccc(C(=O)NC(CCSC)C(=O)NCc2nnc3ccccn23)cc1 (stereo not given),-6,-2,0,-2,1,x
COc1ccccc1N(C)S(=O)(=O)c1ccc(C(=O)NCCc2ccc(F)cc2)cc1,-21,46*,1,29,39,51*
N#Cc1c(-c2ccc(F)cc2)cc(-c2cccnc2)nc1N,4,-21,-3,15,-17,x
O=c1[nH]cnc2c1c(-c1ccccc1)cn2-c1ccccc1,-13,24,2,34,34,x
Cc1cc(O)cc2c(=O)c3ccccc3sc12,-10,60*,-3,36,21,55*
Cc1ccccc1N1C(=O)CC(Sc2nnc(-c3ccccc3)o2)C1=O (stereo not given),27,44*,8,33,31,44*
COc1ccccc1Nc1nc(Cl)nc(NC(C)(C)C)n1,-33,42*,2,33,18,23
c1ccc2c(c1)c1ccccc1n1c(-c3ccc4c(c3)OCO4)nnc21,-28,68*,0,37,42,8
Oc1cc(-c2ccncc2)cc2cccnc12,7,-32,3,4,39,x
O=C1CCCC(=O)N1c1ccc(O)cc1,8,-7,-2,5,-3,x
CC(C)(C)C(=O)O/N=C1/C(=O)N(c2ccccc2)c2ccccc21,x,52*,3,27,25,61*

# Compound activity (PubChem)
